Experiment [1] concerns XIP peptide (Xip251-270) binding. Briefly: small-molecule binders of XIP peptide, primary screen, biochemical, small-molecule microarray, fluorescence 635/667 nm, 0.1 µg/mL protein (AID 1182). The conditions noted are these: fluorescent protein binding, 635 nm, higher = more signal, called active from +8 up or from −8 down.
In the next experiment the test system is XIP peptide (Xip251-270). Briefly: small-molecule binders of XIP peptide, primary screen, biochemical, small-molecule microarray, fluorescence 635/667 nm, 0.5 µg/mL protein (AID 1183). The following applies: small-molecule microarray binding, fluorescence 635 nm; higher = more signal.
Experiment [2] is described as follows: Plasmodium falciparum growth inhibition, primary screen, strain 3D7, DAPI fluorescence, 100 nL (AID 1184).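 Also: parasites grown inside human red blood cells in medium with human serum.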 The following applies: P. falciparum 3D7 growth, 3 d, higher = more signal.
Experiment [3] addresses Homeobox protein Hox-A13 (Mus musculus) (UniProt Q62424). Nature of the experiment: inhibitors of HoxA13-DNA binding, primary screen, biochemical, fluorescence polarization, labeled oligonucleotide (AID 1185). The following applies: 15 min, higher = more signal, called active from +8 up or from −8 down. In general terms: Polarisation of emitted light reports the rotation of a fluorescent probe.

Experiment [4] is described as follows: inhibitors of hydroxyurea-induced Chk1 phosphorylation, primary screen, imaging, HeLa, phospho-Chk1 antibody, percent positive cells (AID 1186). The conditions noted are these: hydroxyurea-induced phospho-Chk1 immunofluorescence imaging, higher = more signal.
A short description of experiment [5]: inhibitors of hydroxyurea-induced Chk1 phosphorylation, primary screen, imaging, HeLa, phospho-Chk1 nuclear intensity (AID 1187). The conditions noted are these: hydroxyurea-induced phospho-Chk1 immunofluorescence imaging, higher = more signal.

Activity calls are given as the source filed them. Unless noted, no rule for the calls is given here.

Homeobox protein Hox-A13 (Mus musculus), sequence (Q62424 whole entry, looked up): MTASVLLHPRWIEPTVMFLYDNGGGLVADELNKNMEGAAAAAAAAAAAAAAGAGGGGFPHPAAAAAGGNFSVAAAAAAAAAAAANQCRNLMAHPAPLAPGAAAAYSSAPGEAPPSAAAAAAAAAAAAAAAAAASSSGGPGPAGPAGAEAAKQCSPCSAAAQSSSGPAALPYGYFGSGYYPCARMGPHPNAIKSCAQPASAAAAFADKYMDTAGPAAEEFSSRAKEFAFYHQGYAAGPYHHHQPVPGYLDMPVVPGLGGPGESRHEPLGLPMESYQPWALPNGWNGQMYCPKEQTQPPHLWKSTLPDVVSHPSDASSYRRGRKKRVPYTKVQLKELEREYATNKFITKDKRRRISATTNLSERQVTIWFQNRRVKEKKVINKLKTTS

Turning to `COc1ccc(C(O)C2C=CC3C(=O)N(c4ccccc4)C(=O)C3N2Nc2ccc([N+](=O)[O-])cc2)c2ccccc12` (configuration not stated), the composite z-score in experiment [1] was 0.314 (inactive); in the experiment with XIP peptide (Xip251-270), 0.685. Also, the z-score in experiment [2] was -1.32; in experiment [3] it was -0.935 (inactive); in experiment [4], 0.219 (inactive); in experiment [5], -0.404 (inactive).

`CCC(CC)C(O)C1C=CC2C(=O)N(c3ccccc3)C(=O)C2N1Nc1ccccc1F` (configuration not stated): the composite z-score is 0.977 (inactive) in experiment [1] and -0.243 in the experiment on XIP peptide (Xip251-270). The z-score in experiment [2] is -0.0776; in experiment [3], -3.13 (inactive); in experiment [4], -0.121 (inactive); in experiment [5], -0.175 (inactive).

With `CC(C)C(O)C1C=CC2C(=O)NC(=O)C2N1Nc1ccccn1` (configuration not stated), the composite z-score is 0.163 (inactive) in experiment [1] and 0.943 in the experiment on XIP peptide (Xip251-270). Moreover, the z-score in experiment [2] was 0.17; in experiment [3] it was -3.11 (inactive); in experiment [4], -0.446 (inactive); in experiment [5], -0.67 (inactive).

In the case of `COc1ccccc1CN1C(=O)c2ccccc2[C@](Cc2ccccc2I)(C(=O)NCC(C)C)[C@@H]1c1ccc(CO)cc1`, the composite z-score in experiment [1] was 0.935 (inactive); in the experiment on XIP peptide (Xip251-270), 0.932. Besides, the z-score in experiment [2] was -0.409; in experiment [3], -3.82 (inactive); in experiment [4], -0.287 (inactive); in experiment [5], -0.208 (inactive).

For `C=C(CCCC)/C(=C/C[C@H](OC(=O)c1ccncc1)c1cccc(OCCO)c1)c1cnc2ccccc2c1`, the composite z-score in experiment [1] is 0.867 (inactive); in the experiment on XIP peptide (Xip251-270), 0.654. Also, the z-score in experiment [2] is -2.97; in experiment [3], -3.75 (inactive); in experiment [4], 0.218 (inactive); in experiment [5], 0.367 (inactive).

As for `CC1CC/C=C\[C@H]2OC34C=CCN(c5ccc6ccccc6c5)C(=O)[C@H]3N(C(C)CO)C(=O)[C@@H]4C2C(=O)O1` (some centres not stated), the composite z-score in experiment [1] was -0.0371 (inactive); in the experiment on XIP peptide (Xip251-270), -0.691. Besides, the z-score in experiment [2] was -0.338; in experiment [3], -4.97 (inactive); in experiment [4], 0.0352 (inactive); in experiment [5] it was -0.228 (inactive).

As for `CC(=O)OCC1C2CC[C@H]3C(OCc4ccc(F)cc4C(F)(F)F)OC[C@]4(C)[C@H]3C2=C(CN4C(=O)OC(C)(C)C)[C@H](C)C1COC(C)=O` (some centres not stated), the composite z-score was -0.07 (inactive) in experiment [1] and 0.653 in the experiment on XIP peptide (Xip251-270). Moreover, the z-score in experiment [2] is -1.22; in experiment [3] it was -3.13 (inactive); in experiment [4], 0.657 (inactive); in experiment [5], 0.833 (inactive).

As for `COC(=O)[C@@]1(Cc2ccc(OC)cc2)[C@H]2c3cc(C(=O)N4CCCC4)n(Cc4c(CO)[nH]cc(C)c4=O)c3C[C@H]2CN1C(=O)c1ccccc1`, the composite z-score in experiment [1] is 1.1 (inactive); in the experiment with XIP peptide (Xip251-270), 0.523. Further, the z-score is -1.56 in experiment [2], -5.39 (inactive) in experiment [3], -0.166 (inactive) in experiment [4] and 0.0081 (inactive) in experiment [5].

Turning to `O=C1N(Cc2ccccc2)c2ccccc2C[C@@]12COC(c1ccc(OCCCO)cc1)=N2`, the figures for the composite z-score (in experiment [1]; in the experiment with XIP peptide (Xip251-270)) were 1.45 (inactive) and 0.308, respectively. Further, the z-score was -2.23 in experiment [2], -5.21 (inactive) in experiment [3], 0.0438 (inactive) in experiment [4] and 0.311 (inactive) in experiment [5].

With `CCOC(=O)C1=CC[C@@H](c2ccccc2)N(S(=O)(=O)c2ccc(C)cc2)[C@H]1c1ccccc1I`, the figures for the composite z-score (in experiment [1]; with XIP peptide (Xip251-270)) were -0.0622 (inactive) and 0.77, respectively. For the same compound, the z-score in experiment [2] was -2.07; in experiment [3] it was -1.19 (inactive); in experiment [4], 0.0035 (inactive); in experiment [5], -0.763 (inactive).

With `CC(C)NC(=O)[C@@]1(c2ccc([N+](=O)[O-])cc2)CC(=O)N(CC23CC4CC(CC(C4)C2)C3)[C@@H]1c1ccc(CO)cc1`, the composite z-score was 1.26 (inactive) in experiment [1] and 0.918 in the experiment with XIP peptide (Xip251-270). Further, the z-score is -0.948 in experiment [2], -4.97 (inactive) in experiment [3], 0.103 (inactive) in experiment [4] and 0.412 (inactive) in experiment [5].

As to `CC(C)C[C@@H]1NC(=O)[C@@]23C(=O)N[C@@H](Cc4ccccc4)C2[C@H](C)[C@@]2(C)O[C@H]2C3/C=C/C/C=C\CNC(=O)CNC1=O` (some centres not stated), the composite z-score in experiment [1] was 0.533 (inactive); in the experiment on XIP peptide (Xip251-270), 0.58. Besides, the z-score was -0.59 in experiment [2], -5.87 (inactive) in experiment [3], 0.312 (inactive) in experiment [4] and -0.0422 (inactive) in experiment [5].

With `CN(C)CCCC[C@@H]1NC(=O)[C@H]2C[C@@H](C(=O)O)[C@@H](c3ccc(O)cc3)N2C1=O`, the composite z-score was 3.67 (inactive) in experiment [1] and 0.843 with XIP peptide (Xip251-270). Further, the z-score in experiment [2] was -0.947; in experiment [3], -1.63 (inactive); in experiment [4], 0.7 (inactive); in experiment [5], 0.571 (inactive).

In the case of `COCCOC(=O)N1C(=O)[C@@]2(c3ccccc31)[C@H](C(=O)N1CCN(c3ncccn3)CC1)[C@H]1C(=O)O[C@H](c3ccccc3)[C@H](c3ccccc3)N1[C@@H]2c1ccccc1OCCO`, the composite z-score in experiment [1] is 0.044 (inactive); in the experiment on XIP peptide (Xip251-270), 0.597. The z-score in experiment [2] is -1.99; in experiment [3] it was -1.77 (inactive); in experiment [4] it was -0.356 (inactive); in experiment [5], -0.484 (inactive).

Regarding `COCCOC(=O)N1C(=O)[C@@]2(c3cc(C#CCCO)ccc31)[C@H](c1ccc(OCCO)cc1)N1[C@H](c3ccccc3)[C@H](c3ccccc3)OC(=O)[C@H]1[C@@H]2C(=O)N1CCCCCCC1`, the composite z-score in experiment [1] is 0.788 (inactive); in the experiment with XIP peptide (Xip251-270) it was 0.614. Further, the z-score in experiment [2] was -2.1; in experiment [3], -4.34 (inactive); in experiment [4], 0.197 (inactive); in experiment [5], 0.476 (inactive).

As to `CCCCC(O)C1C=CC2C(=O)N(c3ccccc3)C(=O)C2N1Nc1ccccc1` (configuration not stated), the composite z-score was 0.145 (inactive) in experiment [1] and 0.137 in the experiment with XIP peptide (Xip251-270). Besides, the z-score in experiment [2] is -0.0871; in experiment [3], -4.11 (inactive); in experiment [4], 0.385 (inactive); in experiment [5], 0.283 (inactive).

In the case of `O=C(NC1CC1)[C@@H]1c2ccccc2C(=O)N(Cc2ccc(OC(F)(F)F)cc2)[C@H]1c1ccc(CO)cc1`, the composite z-score in experiment [1] was 2.46 (inactive); with XIP peptide (Xip251-270), 0.0303. Further, the z-score is 0.599 in experiment [2], -3.51 (inactive) in experiment [3], -0.453 (inactive) in experiment [4] and -0.577 (inactive) in experiment [5].

(Values after PubChem BioAssay.)
